These results are taken from PubChem BioAssay AID588342 (National Center for Advancing Translational Sciences (NCATS), 2011).

Hit rate of the full screen: of about 360,000 compounds, about 25,000 (6.9%) were called active. Entries that show only a call come without a potency. Not shown: some 9% with an inconclusive outcome. The sample holds actives, similar compounds and a random draw of the others, so the mix is not that of the screen. Calls come from the whole dose curve; as a rule, active = well fitted inhibition curve with a large enough effect; inconclusive = small, poorly fitted or top-dose-only effect; inactive = flat fitted curve, though single readings scatter.
Potency is the fitted concentration of half-maximal effect.

Sequence of Luciferin 4-monooxygenase (Photinus pyralis) (P08659 whole entry, looked up): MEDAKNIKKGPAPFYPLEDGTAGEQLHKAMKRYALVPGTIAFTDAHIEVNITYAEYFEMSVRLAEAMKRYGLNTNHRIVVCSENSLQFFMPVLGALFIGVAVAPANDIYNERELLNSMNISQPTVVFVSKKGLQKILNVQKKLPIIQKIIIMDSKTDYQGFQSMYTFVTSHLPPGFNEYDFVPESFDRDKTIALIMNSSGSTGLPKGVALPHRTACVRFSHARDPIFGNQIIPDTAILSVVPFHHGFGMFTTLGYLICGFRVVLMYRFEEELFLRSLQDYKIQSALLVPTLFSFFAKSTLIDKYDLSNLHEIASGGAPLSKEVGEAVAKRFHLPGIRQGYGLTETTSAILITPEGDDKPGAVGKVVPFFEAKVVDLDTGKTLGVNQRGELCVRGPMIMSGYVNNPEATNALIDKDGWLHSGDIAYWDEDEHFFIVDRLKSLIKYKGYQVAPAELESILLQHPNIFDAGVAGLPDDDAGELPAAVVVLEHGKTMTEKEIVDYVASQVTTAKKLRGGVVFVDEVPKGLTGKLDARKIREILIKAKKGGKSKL

This assay concerns the target Luciferin 4-monooxygenase (Photinus pyralis) (UniProt P08659). The assay is described as follows: qHTS profiling assay for firefly luciferase inhibitor/activator using purifed enzyme and Km concentrations of substrates (counterscreen for miR-21 project). Note: nearly all actives have a fitted effect of over 55% in size. As to conditions: purified FLuc, luminescence inhibition; series mostly up to 57.5 µM. A digest of the protocol:
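Purified P. pyralis luciferase, 10 nM final, with Km-level 10 uM D-luciferin and 10 uM ATP in 50 mM Tris acetate pH 7.5, 10 mM Mg acetate, 0.01% Tween-20, 0.05% BSA; 6-point qHTS titration about 60 µM downward; luminescence read.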
For the molecule `COc1ccccc1Nc1cc(C(=O)NCCCN(C)C2CCCCC2)c2ccccc2n1`, the Potency entry is “inactive”.
On to `O=C(Nc1ccc2c(c1)CCC2)c1cccc(S(=O)(=O)N2CCN(c3ccc(F)cc3)CC2)c1`, for which the Potency entry is “inactive”.
The same measure for `Cc1ccc2[nH]c3c(=O)n(CC(=O)NC(C)C)ncc3c2c1`: “inactive”; for `NC(=O)c1cc2ccccc2o/c1=N/NC(=O)c1cccc(F)c1`: “inactive”.
Under `CSc1ncc(C(=O)NCCCc2ccccc2)c(C)n1` stands “inactive”; under `O=C(NCCc1ccc(F)cc1)c1ccc2nccnc2c1`, 8.49 µM (active).
Under `O=C(c1ccc2c(c1)OCO2)N1CCOCC1` stands “inactive”.
Take `COc1ccc(NC(=O)CN(C)C(=O)c2n[nH]c3ccccc23)cc1`: the Potency is 23.9 µM (active).
The same measure for `Cc1ccc(Nc2c(-c3ccc(C)s3)nc3ccccn23)cc1`: 13.5 µM (active).
For `CN(C)CCn1c(=S)[nH]c2ccc(Cl)cc2c1=O`, the Potency entry is “inactive”.
In the case of `CCCCCn1c(=O)[nH]c2cc(C(=O)Nc3cc(C)cc(C)c3)ccc2c1=O`, the Potency entry is “inactive”.
Under `Cc1cc(/C=N/NC(=O)CC2(C)OCCO2)c(C)n1-c1ccc(Cl)c(Cl)c1` stands “inactive”; under `COc1cccc(OC)c1C(=O)Nc1ccc(Cc2ccncc2)cc1`, “inactive”; under `CCOc1ccc(NC(=O)c2cc(S(=O)(=O)N3CCCC3)c[nH]2)cc1`, “inactive”.
Under `CCOc1ccc(C(CCc2ccccc2)NC(=O)c2ccc(OC)c(OC)c2)cc1OCC` (stereo not given) stands “inactive”; under `CCOC(=O)c1cc(-c2ccccc2)n(CCC(=O)Nc2ccccc2CC)c1C`, “inactive”; under `CCn1c(COc2cccc(OC)c2)nnc1SCC(=O)N1CCOCC1`, “inactive”.
For `Cc1cc2nc(SCCN3CCOCC3)[nH]c2cc1C`, the Potency is 19 µM (active).
The same measure for `CC(CO)NCC12CC3CC(CC(C3)C1)C2` (stereo not given): “inactive”; for `COc1ccc(CCN(Cc2cc3cccc(C)c3[nH]c2=O)C(=O)N2CCCC2)cc1OC`: “inactive”; for `CC(C)C(=O)Nc1ccc(C(=O)NNC(=O)c2cccs2)cc1`: “inactive”.
The same measure for `Cc1ccc(-n2c3nc(=O)[nH]c(=O)c-3cc3c(Cl)cccc32)cc1`: “inactive”; for `COc1cc(-c2nn3c(-c4cccc(C)c4)nnc3s2)cc(OC)c1OC`: “inactive”.
As for `Cc1nn(-c2ccccc2)c(C)c1NC(=O)CCl`, the Potency entry was “inactive”.
Regarding `COc1ccccc1N1CCN(C(CNC(=O)C(=O)NCc2ccc(C)cc2)c2cccnc2)CC1` (stereo not given), the Potency result was “inactive”.
Consider `COc1ccc(-c2cn3c(n2)sc2cc(C(=O)Nc4ccccc4F)ccc23)cc1`, for which the Potency result was “inactive”.
For `Cc1nn2c(=O)cc(COC(=O)c3ccccc3NC(=O)COc3ccccc3C)nc2s1`, the Potency entry was “inactive”.
The same measure for `CC(C)(C)OC(=O)N/N=C/c1cn(-c2ccccc2)nc1-c1cccnc1`: “inactive”; for `C=CCOc1ccc(/C=C2\SC(=S)N(CCC(=O)O)C2=O)cc1`: 1.69 µM (active).
For the molecule `O=C(/C=C/c1ccco1)Nc1ccc(Oc2ccccc2)cc1`, the Potency is 6.01 µM (active).
Under `CCc1ccc(NC(=O)C(=O)NNC(=O)c2cccs2)cc1` stands 16.9 µM (active); under `COCCN(C(=O)CSCc1ccc(C)cc1)c1c(N)n(CC(C)C)c(=O)[nH]c1=O`, “inactive”.
With `Cc1cccc(NC(=O)CSCC(=O)Nc2nnc(C3CC3)s2)c1`, the Potency entry was “inactive”.
The same measure for `O=C(/C=C/c1ccco1)NC(=S)Nc1ccccc1Br`: “inactive”; for `NC(=O)NCCCC(=O)O`: “inactive”; for `COc1ccc(CCC(C)N2CCc3ccccc3C2)cc1` (stereo not given): “inactive”.
As for `Cc1ccc(CN2CCc3nc(N4CCN(C)CC4)ncc3C2)cc1`, the Potency result is “inactive”.
Under `Cc1ccc(NC(=O)CN(C)C(=O)Cn2nnc(-c3ccccc3)n2)cc1` stands “inactive”.
Regarding `CCOc1cc(C(=O)O)ccc1OCCOc1ccccc1`, the Potency result is “inactive”.
Under `CC(=O)c1cccc(NC(=O)Nc2ccc(C)cc2)c1` stands 4.78 µM (active); under `COc1ccc(OC)c(CNC(=O)CCc2nc(-c3cccs3)no2)c1`, “inactive”; under `COc1ccc(NC(=O)COC(=O)c2n[nH]c3ccccc23)c(OC)c1`, “inactive”.
Under `N#C/C(=C1/CCCN1)c1ccccn1` stands “inactive”; under `Cc1cc(NC(=O)CSc2nc(=O)cc(N)n2-c2ccc(F)cc2)no1`, “inactive”.
Turning to `CCOC(=O)c1c(C)[nH]c(CCC(=O)NCCCN2CCN(c3cc(C)ccc3C)CC2)c1C`, the Potency result is “inactive”.
As to `CN(C)S(=O)(=O)c1ccc(NC(=O)COC(=O)c2n[nH]c3ccccc23)cc1`, the Potency result is “inactive”.
For `CC(C)CNC(=O)C(=O)Nc1ccc(N(C)C)cc1`, the Potency is 10.7 µM (active).
The same measure for `COCCN(C(=O)CCC(=O)Nc1nccs1)C(C(=O)NCCC(C)C)c1ccc(F)cc1` (stereo not given): “inactive”.
Under `CCOC(=O)c1ccc(NC2=CC(c3ccc(OCC)cc3)N(c3ccc(C(=O)OCC)cc3)C2=O)cc1` (stereo not given) stands “inactive”; under `COc1ccccc1C1=Nc2cccc3cccc(c23)N1`, 16.9 µM (active).
The same measure for `O=C(OCc1ccc([N+](=O)[O-])cc1)c1ccccn1`: “inactive”; for `Oc1ccc(/C=N/Nc2nc(-c3ccccc3F)nc3ccccc23)c(O)c1`: 10.7 µM (active); for `CCc1ccc(NC(=O)c2cnc3c(-c4ccccc4)c(C)nn3c2C)cc1`: “inactive”.
In the case of `CC1CCCCN1S(=O)(=O)c1ccc(F)c(C(=O)Nc2ccccc2C(F)(F)F)c1` (stereo not given), the Potency result was “inactive”.
For the molecule `O=C(COC(=O)c1cccs1)NCc1cccs1`, the Potency entry was “inactive”.
Take `CC1=C(c2ccc(F)cc2)S(=O)(=O)N=C1N1CCC(C(=O)NCCc2ccccc2C)CC1`: the Potency entry was “inactive”.
The same measure for `OCC[C@H]1C[C@@H](O)[C@H](O)[C@@]2(OCCc3ccccc32)O1`: “inactive”; for `CCN(C(=O)c1sc2cc(OC)ccc2c1Cl)c1ccccc1`: “inactive”.
As for `Cc1nc(Cl)c(C#N)c2c1CCCC2`, the Potency entry was “inactive”.
The same measure for `Cc1cc(C)nc(NS(=O)(=O)c2ccc(NC(=O)c3cc(=O)c4ccc(C)c(C)c4o3)cc2)n1`: “inactive”; for `Nc1ncc(-c2cc3ccccc3oc2=O)s1`: 6.01 µM (active); for `CCOc1ccc(Nc2nc(Cl)nc(N3CCN(c4ccc(OC)cc4)CC3)n2)cc1`: “inactive”.
As for `CNS(=O)(=O)c1cccc(C(=O)OCCCC(=O)c2ccccc2)c1`, the Potency entry is “inactive”.
The same measure for `CCS(=O)(=O)N1CCc2cc(C(=O)NCc3ccc(C)cc3)ccc21`: “inactive”; for `COc1ccc(NC(=O)CN(C)C(=O)Cc2coc3cc(C)c(C)cc23)cc1`: “inactive”.
